Screen size: about 48,000 compounds; about 13,000 (27%) showed an effect of 50% or more. The list shows a part of the results.
test system: Wolbachia pipientis; assay: Anti-Wolbachia Cell-Based Screen; format: functional; set-up: scale not given: in the data most compounds retested in dose-response had high values; conditions: 5 µM

Compound	Percent Effect [%]
CC(=O)Nc1ccc(Oc2cccc(CN3CCCC3)c2)cc1	-8.686
O=C1CCCN1C1CCCN(CCOc2ccc(F)cc2)C1 (stereo not given)	-5.922
COc1ccccc1CNC(=O)N1CCCC(c2nncn2C)C1 (stereo not given)	-1.227
O=C(NCCNc1ccc(C(F)(F)F)cn1)c1ccc(Cl)cc1F	105.2
CNCC(=O)Nc1cccc(-c2cnc(NCCS(C)(=O)=O)nc2)c1	116.8
CN(C)CCNC(=O)c1cc2c(s1)CCN2S(C)(=O)=O	114.7
c1cncc(COCC2C[C@@H]3OCCN(Cc4cccnc4)[C@H]3C2)c1 (stereo not given in full)	111.6
O=C(N[C@@H]1CCN(C(=O)c2ccc(F)cc2Cl)C[C@H]1O)c1ccccn1	-3.407
CN(Cc1ccc(Cl)c(F)c1)C(=O)CCc1ccncc1	0.9629
CC(=O)NC1CCCN(C(=O)CNc2cccc(C)c2Cl)C1 (stereo not given)	6.978
CC1CCCN(Cc2ccc(CNC(=O)NCc3ccon3)cc2)C1 (stereo not given)	-7.486
CN1CCC/C1=N\S(=O)(=O)c1ccc(NC(=O)c2ccc(Cl)cc2)cc1	101.2
CC(C)c1nc(CNC(C(=O)N2CCOCC2)C(C)C)no1 (stereo not given)	-8.871
COCC(=O)NCc1cc(=O)n2c(n1)CN(Cc1cccs1)CCC2	97.08
N#Cc1ccc(N2CCN(c3cnccn3)CC2)cc1C(F)(F)F	-11.21
Cc1cc2nc(-c3cn(C4CCNCC4)nn3)[nH]c2cc1C	-3.563
COCC(=O)N1CCC2(CCCN(Cc3ccc(Cl)cc3)CC2)CC1	-3.814
O=C(CNc1ccc(F)cc1OCC(F)(F)F)NCC(F)(F)F	-7.353
O=C(O)C(F)(F)F.O=C(c1ccoc1)N1CCCC2(CCC(=O)N2Cc2cccnc2)C1 (stereo not given)	-3.168
Cn1cc(C[C@H]2[C@@H](OCC3CC3)CCN2C(=O)c2ccc[nH]2)cn1	-34.09
Cc1noc(C)c1-c1cc(CC2CCN(C(=O)c3cc[nH]n3)C2)ncn1 (stereo not given)	98.42
Cc1nc(C2CCN(C(=O)c3ccc(Cl)s3)CC2)cc(=O)[nH]1	-8.54
CC1CN(C)c2ccccc2CN1C(=O)c1ccoc1 (stereo not given)	-34.7
CN1CCN(C(=O)NC2CC2)Cc2cccnc21.O=C(O)C(F)(F)F	-1.72

Compound	Percent Effect [%]
Cc1cc(CNC(=O)N2CCc3ccccc32)on1	8.57
Cc1nn(C)c(C)c1CNCc1ccc(N2CCOCC2)nc1.Cl	-2.34
COCC(=O)Nc1ccc(-c2noc([C@@H]3CCCN3C)n2)cn1	-1.727
CCOC(=O)N1CCN(C(=O)c2ccc3ccn(C)c3c2)CC1	0.8286
FC(F)(F)c1n[nH]c2c1CN(CCc1ccccn1)CC2	-4.323
Cc1cnn(CC2CN(c3ccc(C#N)cn3)CCO2)c1 (stereo not given)	117.6
CCc1ccc(C2COCCN2C(=O)Nc2cc(C)on2)o1 (stereo not given)	-5.597
CSCCNC(=O)C1CCC(=O)N(C2CCCC2)C1 (stereo not given)	-26.76
CNC(=O)NC(=O)CN1CCN(CC(F)(F)F)CC1(C)C	-1.445
COCc1cc(CN(C)C(C(=O)O)c2cc(C)c(OC)c(C)c2)n[nH]1 (stereo not given)	0.7136
Cc1nc(NCCSc2cnn[nH]2)c2c(C)noc2n1	-13.5
c1ccc(Cc2nc(CNC3CCC4(CCNCC4)CC3)no2)cc1	94.06
Cc1ccc(CN2CCOC3(COCCN(C(C)C)C3)C2)o1.O=C(O)C(F)(F)F.O=C(O)C(F)(F)F (stereo not given)	-26.11
CC(C)CN1CCc2[nH]cnc2C12CCN(C(=O)c1cncn1C)CC2	-0.9954
O=C(CC1CCCCC1)N1CCN(C(=O)NCc2ccccn2)CC1	-2.156
O=C(NCCSCc1ccc(Br)s1)C1CCCN(c2cnccn2)C1 (stereo not given)	1.609
CN(CC1CC1)c1ccc2ccc(C(=O)NCCc3ccccc3)cn12	99.05
O=C(Nc1nc(-c2ccccc2)ns1)N1CCN(C(=O)C2CC2)CC1	-11.4
CSCc1ccc(CNCCN2CCOCC2)o1	-4.251
COc1cc(CN2CC[C@@]3(CCCO3)[C@@H](O)C2)ccc1F	-7.237
CNc1cncc(C2CCCN2C(=O)Cn2c(=O)oc3ccccc32)n1 (stereo not given)	88.17
Cc1cc(Nc2ncccn2)nc(C2CCCN(CCO)C2)n1 (stereo not given)	168.6
COc1ccc(N2CCC(NC(=O)c3ccc(C#N)cc3)CC2)cc1	89.14
CC(C)Cc1cn(C2CCN(C(C)CC3CC3)CC2)nn1 (stereo not given)	4.944

Compound	Percent Effect [%]
CCc1nc(CN2CCN(C(=O)c3cc(C)no3)CC2)cs1	6.247
Cc1ccc(S(=O)(=O)NC(=O)COc2ccc(CC#N)cc2)s1	-2.544
CC(=O)Nc1ccc(CNC(=O)CNCc2snnc2C)cc1	-4.998
CN(C)C(=O)c1cc(-c2ccncc2)[nH]n1	116.7
CCCN1CCC(Cc2noc(-c3cc4cccnc4nc3C)n2)CC1	109.3
Cc1noc(-c2ccnc(N3CCC(CN4CCOCC4)CC3)c2)n1	3.253
CN1CC(=O)N(c2ccccc2)CC12CCN(S(C)(=O)=O)C2.O=C(O)C(F)(F)F (stereo not given)	10.77
O=C1Nc2ccccc2CC12CCCN2Cc1ccc(F)cc1 (stereo not given)	106.5
CCOc1ccc(NS(=O)(=O)c2cc(C)c(C(=O)O)s2)cc1F	-1.908
CC(C)(C)C(=O)N1C[C@H](c2ccsc2)[C@H]2CN(Cc3cccs3)CC[C@H]21.Cl	6.375
NC(=O)C1CN(C(=O)Nc2ccccc2SC(F)(F)F)CCO1 (stereo not given)	-3.203
CSc1ccc(C)c(C(=O)N2CCCC(n3cncn3)C2)c1 (stereo not given)	94.98
O=C(Cn1cccn1)N1CCC(Oc2cnccn2)CC1	4.434
C[C@H](NS(C)(=O)=O)C(=O)NCc1cc(-c2ccco2)n(CC(F)(F)F)n1	97.84
CO[C@H]1CN(Cc2cc(Cn3cncn3)c(C)cc2C)CC[C@H]1N	13.4
N#Cc1cccc(N2CCCC3(CN(C(=O)c4ccc[nH]4)CCO3)C2)c1 (stereo not given)	-1.292
Cc1cccc(C)c1OC1CN(C(=O)C2CCCN(C(=O)N(C)C)C2)C1 (stereo not given)	-13.19
Nc1ccc(CC2CCCN(Cc3c[nH]cn3)C2)nn1 (stereo not given)	105.7
COc1ccc(CCN2CCC(N3CCN(C)C3=O)CC2)cc1	-2.52
Cc1cc(C)n(C2CN(c3nc(-c4ccncc4)nc4c3CCC4)C2)n1	-1.448
Cn1cnc2c1CCN(CC(=O)N(Cc1ccccc1F)C1CC1)C2	-0.08141
CC(=O)NCC(=O)N1CCN(C)c2ncccc2C1	-12.03
Cc1cccc(N2CCOCC3(C2)CN(c2cncnc2)C(=O)CO3)n1 (stereo not given)	105.8
COc1cccc(CC2(C(=O)O)CCN(c3nccs3)CC2)c1	5.275

Compound	Percent Effect [%]
CCN(Cc1cccc2c1OCO2)CC1CCCO1 (stereo not given)	-5.577
Cc1ccccc1C(C(=O)N(C)CCc1cnn(C)c1)N(C)C (stereo not given)	-25.6
CC(C)NC(=O)NC[C@H]1OC[C@@H](NCc2ccc(F)cc2)[C@@H]1O	8.979
CC(CNC(=O)c1cnccn1)Oc1cccc(Br)c1 (stereo not given)	-3.895
O=C(NCc1ccc2c(c1)CCCO2)c1cn2c(n1)CNCC2	-2.912
CC(=O)N1CCCC1c1cccc(NCc2ccccc2F)n1 (stereo not given)	111.2
CCOc1ccc2nc(NC(=O)c3c(C(=O)O)cnn3C)sc2c1	-2.899
O=C(NCCNc1cnccn1)N1CCN(c2nccs2)CC1	115.8
CCc1cnc(N2CCN(Cc3ccno3)CC2)s1	1.528
Cc1ccc(-c2ccc(C(=O)NCCC(=O)N(C)C)c(F)c2)cc1	-15.57
O=C(CN1CCOCS1(=O)=O)NCc1ccccc1	-2.644
CCN1CCNC(=O)C12CCN(C(=O)Cc1ccsc1)CC2	113.3
COc1cc(CN2CCC(NC(=O)c3cccn3C)C2)cc(OC)c1 (stereo not given)	-4.957
CCN1CCN(c2ccc(F)cc2C(C)NCc2noc(C)n2)CC1 (stereo not given)	6.672
Cc1cc(CN2CCN(CC(O)C(C)(C)C)CC2)no1 (stereo not given)	-2.656
Cc1cc(C(=O)NC2(c3cccc(F)c3)CCOCC2)no1	-27.95
CC(=O)N1CCCN(CCCSc2ccccc2Cl)CC1	-4.168
O=c1c2cccnc2cnn1CC(O)c1ccc(F)c(F)c1 (stereo not given)	-16.55
Cc1nccnc1CCC1COCCN1C(=O)CCc1c(C)noc1C (stereo not given)	121.1
CNS(=O)(=O)Cc1ccc(CNc2ccc(C#N)cn2)cc1	0.03552
CC1COCCN1C(=O)c1cccc(OCc2cscn2)c1 (stereo not given)	-3.154
CCn1ncc2c1C(COCC1CC1)N(Cc1nccs1)CC2.O=C(O)C(F)(F)F.O=C(O)C(F)(F)F (stereo not given)	-10.7
CC(C)OCCOCc1cccc(NC(=O)NCC(=O)N(C)C)c1	-22.62

From ChEMBL document CHEMBL3988442, “University of Dundee, Small-Polar-MMV Screening Library” (2021)
